Screening data as filed in PubChem BioAssay.
Rows were chosen to be rich in hits. Some 3.8% of all compounds tested hit in one or more screens of this group.
FBA Mtb inh: inhibits M. tuberculosis FBA enzyme; purified M. tuberculosis FBA, fluorescence read-out; inhibition, % at 1 µM; actives 2.3% (n = 360,000); in the data active = inhibition above about 27%;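 note: 0% = vehicle and 100% = reference inhibitor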
Yp Topo-I inh: blocks Yersinia pestis topoisomerase I activity; Y. pestis Topo-I cleavage product accumulation, plate reader; activity, % at 10 µM; actives 0.064% (n = 360,000); AID 504884; in the data active = activity above about 50%, passing the limit was not always enough; inconclusive = no clear call, values can overlap the other calls
GDH-TPI inh: counter-screen for M. tuberculosis FBA inhibitors: GDH-TPI coupled enzymes; GDH-TPI coupled enzyme counterscreen, NADH absorbance; inhibition, % at 4.8 µM; actives 1.2% (n = 360,000); AID 588335; in the data active = inhibition above about 30%;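 note: 0% = DMSO wells and 100% = wells lacking the enzyme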
PrP 5UTR inh: suppresses PrP 5' UTR mRNA reporter expression | cell-based PrP 5' UTR mRNA reporter, plate reader | inhibition, % (concentration not given with the values) | actives 0.35% (n = 340,000) | AID 488862; in the data active = inhibition above about 52%; note: 0 = median of the neutral control wells
Mtb hypoxia rep: reduces hypoxia-regulated biosensor signal in M. tuberculosis; M. tuberculosis hypoxia-regulated fluorescent reporter, fluorescence; fluorescence inhibition, % (concentration not given with the values); actives 0.1% (n = 300,000); in the data active = fluorescence inhibition mostly above about 23%, no sharp cut-off; inactive = mostly below about 17%
PrPC TRFRET: reduces human prion protein on the cell surface; actives 0.43% (n = 370,000); cell surface PrPC, TR-FRET read-out; inhibition, % at 13.8 µM; in the data active = inhibition above about 24%; note: 0% = median of the test wells and 100% = reference compound wells
PrPC TRFRET cf: cell surface PrPC inhibition, TR-FRET confirmation; shares compounds with PrPC TRFRET; AID 743200; cell surface PrPC level; actives 65% (n = 1,500); inhibition, % at 13.8 µM; in the data active = inhibition above about 25%
LD9 tox: LD9 cell cytotoxicity, PrPc inhibitor counter-screen | shares compounds with PrPC TRFRET | AID 743201 | LD9 cells cytotoxicity, luminescence viability | actives 29% (n = 1,500) | inhibition, % at 13.8 µM; in the data active = inhibition above about 9.5%
Active calls of the source: *; ? = inconclusive; . = not tested or not shown; ! = not confirmed by another sample.

SMILES | FBA Mtb inh | Yp Topo-I inh | GDH-TPI inh | PrP 5UTR inh | Mtb hypoxia rep | PrPC TRFRET | PrPC TRFRET cf | LD9 tox
CC1CCCC(C)N1C(=O)CSc1nnc(COc2ccccc2)n1-c1ccccc1 (stereo unspecified) | 0 | 3 | 8 | -24 | 1 | 37* | 34* | -4
O=C(NCc1nc2ccccc2[nH]1)C1=CC(c2ccc(Br)cc2)CC(OCc2ccc(CO)cc2)O1 (stereo unspecified) | . | . | . | . | 16 | . | . | .
Cc1cc2ccccc2n1CCNC(=O)C(C)Oc1ccccc1 (stereo unspecified) | 0 | 27 | 3 | -1 | 6 | 41* | 30* | -4
COc1cccc(-c2ccc(C#N)c(SCC(=O)NCCc3cccc(Cl)c3)n2)c1 | 11 | 4 | 25 | -9 | -3 | -4 | . | .
COc1ccc(C(C)(C)C)cc1NC(=O)Nc1ccc2c(c1)OCO2 | -2 | -22 | -1 | -7 | 12 | 25* | 16 | -1
CC(=NNC(=O)c1c([N+](=O)[O-])c(C)nn1C)c1ccc(NC(=O)c2ccc(C)o2)cc1 | . | . | . | . | 2 | . | . | .
COc1ccc2cc(CO)n(C)c2c1 | 1 | -7 | 6 | -32 | . | -7 | . | .
Cc1ccc(OCc2cc(C(=O)NCc3cn4ccccc4n3)no2)cc1C | -1 | 25 | 2 | -11 | 7 | 43* | 39* | -5
CC(=O)Nc1sc2c(c1-c1nc3ccccc3s1)CN(C(C)C)CC2 | 5 | -1 | 16 | 31 | . | 38* | 10 | 26*
COC(=O)CSc1nc(-c2ccccc2)nc2ccc(F)cc12 | -1 | 0 | 5 | -28 | 17 | 49* | 107* | -4
COc1cc2ccccc2cc1C(=O)Nc1ccc(Cc2ccncc2)cc1 | 2 | 20 | 1 | -50 | 10 | 30* | 16 | 19*
Cc1cccc(-n2c(-c3ccco3)n[nH]c2=S)c1 | 3 | -1 | 5 | -9 | 2 | 31* | 33* | -3
O=C(CCN1C(=O)/C(=C\c2cccs2)SC1=S)Nc1ccc(C(=O)O)cc1 | -4 | 10 | 5 | -11 | 5 | -9 | . | .
Cc1ccc(SCc2cc(=O)[nH]c(Nc3nc(C)c4ccccc4n3)n2)cc1 | 1 | -1 | 14 | -9 | 0 | -6 | . | .
Cc1ccc(CNC(=O)c2ccc(S(=O)(=O)N3CCCCCC3)cc2)cc1 | -2 | 21 | -6 | . | . | 8 | . | .
CC(=O)NC(c1cccc([N+](=O)[O-])c1)c1ccc2cccnc2c1O (stereo unspecified) | -1 | -3 | 4 | 31 | . | 40* | 37* | 38*
O=C1CN(C(=O)COC(=O)c2ccc(Cl)cc2)c2ccccc2N1 | 0 | 15 | 2 | -23 | -4 | -4 | . | .
c1ccc(-c2nnc(-c3ccccn3)nc2NC2CCCCC2)cc1 | -2 | 21 | 18 | 20 | . | 38* | 33* | 45*
COc1ccc(NC(=O)c2cc(-c3ccc(F)cc3C)n[nH]2)cc1OC | -1 | 6 | -1 | . | . | 25* | 13 | 8
CN(C)C=Nc1nc(-c2ccc3c(c2)OCO3)cs1 | . | . | . | . | 11 | . | . | .
O=C(c1cc2c(=O)n3ccccc3nc2s1)N1CCN(c2cccc(Cl)c2)CC1 | 13 | 33 | 16 | -20 | 2 | -3 | . | .
CCOC(=O)C(C)Sc1nc(-c2ccccc2)nc2ccccc12 (stereo unspecified) | 1 | 6 | 2 | -9 | 0 | 84* | 109* | 3
O=C(Nc1cccc(C(=O)O)c1)/C(=C/c1ccc2c(c1)OCO2)NC(=O)c1cccc(Br)c1 | 7 | 6 | 20 | -20 | 4 | 2 | . | .
O=C(CSc1ccc2ccccc2c1Br)Nc1cccc(S(=O)(=O)NC2=NCCCCC2)c1 | 1 | 31 | -2 | -35 | -1 | 39* | 48* | 0
CCCN(CCC)S(=O)(=O)c1ccc(C(=O)O)cc1 | 3 | 3 | 7 | -16 | 0 | 2 | . | .
Cc1nn(C(C)C(=O)O)c(=O)c2c1sc1ccccc12 (stereo unspecified) | 1 | -4 | 5 | -5 | 0 | 45* | 60* | -9
CCOC(=O)CSc1nc(Cc2ccccc2)nc2ccccc12 | -1 | ? | 1 | -11 | 2 | 64* | 89* | -1
c1cnc2c(c1)ccc1cccnc12 | 3 | -9 | 1 | 2 | . | 25* | 25* | 14*!
CCN1/C(=C/c2ccc3cccc(C)c3[n+]2CC)Sc2ccccc21 | -6 | 9 | 17 | -26 | . | 28* | 36* | 54*
CC1(C)Cc2c(cnn2-c2ccc(F)cc2)C(NC(=O)C2=CC(=O)CC(C)(C)O2)C1 (stereo unspecified) | 0 | 23 | 9 | . | . | 3 | . | .
